# Data from PubChem BioAssay AID504444 (National Center for Advancing Translational Sciences (NCATS), 2011).
# Where “and” joins values, the source holds several entries; their conditions need not be identical. Equal values may be shown once. Among all 360,000 compounds or so, about 7,500 (2.1%) were called active. Not shown: some 20% with an inconclusive outcome. The call rests on the fitted dose curve; in most records, active means well fitted inhibition curve with a large enough effect; inconclusive means small, poorly fitted or top-dose-only effect, or effect the other way; inactive means flat fitted curve, though single readings scatter. This excerpt belongs to a sample that is enriched for actives.
# Experiment: Nrf2 qHTS screen for inhibitors; further: nearly all actives have a fitted effect of over 60% in size
# Conditions: A549 ARE-Fluc reporter, luciferase luminescence, 18-24 h; series mostly up to 46 µM; activity change, negative = inhibition: at the top concentration
# Method in brief: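 In this cell-based qHTS, ARE-driven firefly luciferase in A549 cells reports Nrf2 activity; the luminescent signal after BugLite lysis is the measured value, with a prior CellTiter-Fluor read for cell health.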
# On the % scale 0 is the no-effect control and ±100 the full control effect; potency means the concentration at half of the fitted maximal effect.
SMILES,"activity change, negative = inhibition",Potency
O=C(CNC(=O)c1ccccc1)OC(C(=O)Nc1cc([N+](=O)[O-])ccc1F)c1ccccc1 (stereo not drawn),17.1% (inactive),
CCc1ccc(Oc2coc3cc(O)ccc3c2=O)cc1,,7.31 µM (active)
Cc1cc(NC(=O)COC(=O)COc2ccc(Cl)cc2C)c([N+](=O)[O-])cc1C,14.2% (inactive),
COc1ccc(CCNC(=O)CSc2nc3[nH]ncc3c(=O)n2-c2cccc(C(F)(F)F)c2)cc1OC,-14.3% (inactive),
CC(C)(C)OC(=O)NNc1c2ccccc2nc2ccccc12,,23.1 µM (active)
Cc1cccc(N2C(=O)c3ccc(C(=O)Nc4cccc(C(=O)O)c4)cc3C2=O)c1,6.82% (inactive),
CCc1ccc(CN(C)C(C)C(=O)Nc2ccc(S(=O)(=O)N3CCCC3)cc2)cc1 (stereo not drawn),-9.67% (inactive),
Cc1ccc(S(=O)(=O)N2CCN(c3ncnc4ccccc34)CC2)cc1,,2.31 µM (active) and 8.2 µM (active)
COc1ccc(CCNc2cc(N3CCN(C(=O)c4ccccc4OC)CC3)ccc2[N+](=O)[O-])cc1OC,,5.8 µM (active)
Cc1nn(-c2ccccc2)c(C)c1NC(=O)COc1ccc(Cl)cc1Cl,,16.4 µM (active)
Cc1cccc(NS(=O)(=O)c2ccc([N+](=O)[O-])cc2)n1,-10.5% (inactive),
CCCCNC(=O)CSc1nc2ccc(NC(=O)CSc3nnc(N)s3)cc2s1,,16.4 µM (active)
CCc1nc(Nc2ccc(NC(C)=O)cc2)c2oc3ccccc3c2n1,-11.3% (inactive),
COc1ccc(NC(C)=O)cc1NC(=O)CN1CCN(c2ccccn2)CC1,-3.38% (inactive),
COc1ccccc1-c1cc2nc(C)c(CCC(=O)NC3CCCCC3)c(C)n2n1,-10.5% (inactive),
CCCN(C(=O)COC(=O)CNS(=O)(=O)c1ccc(NC(C)=O)cc1)C1CCS(=O)(=O)C1 (stereo not drawn),12.7% (inactive),
Cc1ccccc1NC(=O)c1cc(S(=O)(=O)Nc2cccc(C(=O)O)c2)ccc1Cl,9.1% (inactive),
CCOC(=O)C1=C(CN2CCc3ccccc32)NC(=O)NC1c1cccc([N+](=O)[O-])c1 (stereo not drawn),-21.3% (inactive),
Cc1cccc(N2O[C@H]3C=CC2CCCC3)n1,26.1% (inactive),
COc1ccccc1C(=O)NCCC(=O)N(C)Cc1cccnc1,6.48% (inactive),
Cc1ccccc1-c1ccc(Nc2ccc(C(=O)N3CCOCC3)cc2)nn1,6.18% (inactive),
COc1ccc(-c2cn3nc(N4CCC(C(=O)Nc5cccc(C)c5C)CC4)sc3n2)cc1,8.32% (inactive),
CCN(CC)C(=O)[C@H]1CC(CC(=O)NCc2ccco2)C(=O)N2CCc3c([nH]c4ccccc34)[C@]12C (stereo partly drawn),-4.63% (inactive),
CC[C@]12c3[nH]c4cc(CCC(=O)N(C)C)ccc4c3CCN1C(=O)[C@@H](CC(=O)NCCCn1ccnc1)C[C@@H]2C(=O)N1CCN(C(=O)C2CC2)CC1,2.04% (inactive),

SMILES,"activity change, negative = inhibition",Potency
Cc1cccc(NC(=O)CSc2nc(-c3ccco3)cc(C(F)(F)F)n2)c1C,6.45% (inactive),
O=C(NCC1CCCO1)c1ccc(S(=O)(=O)Nc2ccc(F)cc2)cc1 (stereo not drawn),-17.6% (inactive),
CCOc1ccc(S(=O)(=O)c2cn(Cc3ccc(OC)cc3)c3ccc(F)cc3c2=O)cc1,-7.26% (inactive),
Cc1ccccc1C(=O)Nc1cc(C)c(O)c(-c2nc3ccccc3o2)c1,6.96% (inactive),
CCSc1nnc(NC(=O)c2cc(=O)c3cc(C)c(C)cc3o2)s1,-0.281% (inactive),
OCCNc1ncnc2oc(-c3ccco3)c(-c3ccco3)c12,3.43% (inactive),
COc1ccc(-n2c(SC)nc3sc4c(c3c2=O)CCN(C(C)=O)C4)cc1,1.06% [at 9.27 µM] (inactive),
Cc1ccccc1NC(=O)Cn1c(=O)n(CCc2ccccc2)c(=O)c2ccccc21,-2.38% (inactive),
COc1cccc(Cn2c(SCc3ccc(C(=O)N4CCC(C)CC4)cc3)nc3ccncc32)c1,,20.6 µM (active)
COc1cc(C(=O)NNC(=O)c2ccc(S(=O)(=O)N3CCCCC3)cc2)cc(OC)c1OC,-3.74% (inactive),
CC(=O)c1nc2ccccc2n1Cc1ccccc1,16% (inactive),
CCCCn1c(SCC(=O)N2CCC(C(=O)OCC)CC2)nc2cc(S(N)(=O)=O)ccc21,-3.7% (inactive),
COc1ccc(CCN2CC(C(=O)OCC(=O)NCc3ccccc3Cl)CC2=O)cc1OC (stereo not drawn),4.36% (inactive),
C=CCn1c(C)cc(C2=NNC(=NCC)SC2)c1C,,16.4 µM (active)
COc1cc2nc(SCc3ccc(F)cc3)n3nc(CCn4c(C)nc5ccccc54)nc3c2cc1OC,5.71% (inactive),
COc1ccc(C(F)(F)F)cc1NC(=O)c1sc2nc(-c3cccs3)ccc2c1N,1.83% (inactive),
COc1ccccc1N1CCN(CCCNC(=O)c2cnn(-c3ccccc3Cl)c2C2CCN(C(=O)OC(C)(C)C)CC2)CC1,-16.8% (inactive),
CCN(CC)S(=O)(=O)c1ccc(C(=O)N=c2sc3cccc(OC)c3n2C)cc1,8.13% (inactive),
COc1ccc2[nH]c(C(=O)N3CCN(C)CC3)c(C)c2c1,21.1% (inactive),
COc1ccccc1CNC(=O)CCCCn1c(=O)c2ccccc2n(CC(=O)Nc2cc(Cl)ccc2C)c1=O,-15.6% (inactive),
O=C(Nc1ccc(C(=O)N2CCOCC2)cc1)Nc1cccc(C(F)(F)F)c1,-28.3% (inactive),
Cc1cccc(CC2(O)C(=O)Nc3ccccc32)n1 (stereo not drawn),-21.7% (inactive),
CC(=O)N1c2ccc(S(=O)(=O)N3CCC(C(=O)NCc4ccc(F)cc4)CC3)cc2CC1C (stereo not drawn),-24.8% (inactive),
COc1ccc(NC(=O)COC(=O)CNC(=O)C2CCCCC2)cc1,4.96% (inactive),
